Results filed as inconclusive are left out. The source made the active and inactive calls. How the source made its calls: active means hit-call score of the fitted dose curve at least 0.9, where 1 is the maximum; inconclusive means response in the unintended direction; inactive means score below 0.9.
What follows are molecules tested against Bile acid receptor (Homo sapiens) (UniProt Q96RI1) (assay: NVS_NR_hFXR_Antagonist: NovaScreen (NVS) Nuclear Receptor Binding Assay for human Farnesoid X Receptor Antagonism (FXR) (AID 2283350)).
Chain of Bile acid receptor (Homo sapiens) (Q96RI1 whole entry, looked up): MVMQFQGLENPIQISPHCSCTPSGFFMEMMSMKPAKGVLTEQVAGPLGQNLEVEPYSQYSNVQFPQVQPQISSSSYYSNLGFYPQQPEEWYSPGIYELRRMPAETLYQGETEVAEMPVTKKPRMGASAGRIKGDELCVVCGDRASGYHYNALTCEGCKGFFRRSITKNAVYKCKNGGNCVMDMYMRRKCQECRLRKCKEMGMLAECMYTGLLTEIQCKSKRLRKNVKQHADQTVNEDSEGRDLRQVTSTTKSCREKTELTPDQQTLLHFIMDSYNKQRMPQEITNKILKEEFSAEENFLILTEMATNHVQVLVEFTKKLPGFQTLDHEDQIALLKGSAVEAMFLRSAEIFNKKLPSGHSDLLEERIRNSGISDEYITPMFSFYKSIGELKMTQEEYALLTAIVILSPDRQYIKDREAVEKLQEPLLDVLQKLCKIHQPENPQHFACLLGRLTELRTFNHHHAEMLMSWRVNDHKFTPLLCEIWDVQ
In short: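 Cell-free TR-FRET ligand-binding read-out on human FXR (NR1H4) in antagonist mode, measured 1 h after dosing. Primary screen in duplicate at 25 uM, actives retested in concentration series; signal loss scored versus DMSO.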
In the case of `CCC(C)(C)C(=O)OC1=C(c2ccc(Cl)cc2Cl)C(=O)OC12CCCCC2`, the outcome is reported as “inactive”. In the case of `CC1(c2ccc(Oc3ccccc3)cc2)OC(=O)N(Nc2ccccc2)C1=O` (configuration not stated), the AC50 is reported as 10 µM (active). In the case of `COC(=O)c1ccccc1S(=O)(=O)NC(=O)Nc1nc(C)nc(OC)n1`, the outcome is reported as “inactive”. `CCN(CC)C(=O)SCc1ccc(Cl)cc1` was tested, and the outcome was “inactive”. In the case of `CN1CSC(=S)N(C)C1`, the AC50 is reported as 9.27 µM (active). With `CCc1ccc(C(=O)NN(C(=O)c2cc(C)cc(C)c2)C(C)(C)C)cc1` the outcome was “inactive”.

Each molecule was assayed against Estrogen receptor (Homo sapiens) (UniProt P03372) (assay: OT_ER_ERaERa_0480: Odyssey Thera (OT) 8-hour HEK293T Protein-Complementation Assay for Estrogen Receptor-alpha/-alpha Homodimer (AID 2283351);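 further: rise in fluorescence from reassembled reporter fragments on ERα LBD homodimer in nucleus or whole cell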).
Chain of Estrogen receptor (Homo sapiens) (P03372 whole entry, looked up, the tested form may be a part): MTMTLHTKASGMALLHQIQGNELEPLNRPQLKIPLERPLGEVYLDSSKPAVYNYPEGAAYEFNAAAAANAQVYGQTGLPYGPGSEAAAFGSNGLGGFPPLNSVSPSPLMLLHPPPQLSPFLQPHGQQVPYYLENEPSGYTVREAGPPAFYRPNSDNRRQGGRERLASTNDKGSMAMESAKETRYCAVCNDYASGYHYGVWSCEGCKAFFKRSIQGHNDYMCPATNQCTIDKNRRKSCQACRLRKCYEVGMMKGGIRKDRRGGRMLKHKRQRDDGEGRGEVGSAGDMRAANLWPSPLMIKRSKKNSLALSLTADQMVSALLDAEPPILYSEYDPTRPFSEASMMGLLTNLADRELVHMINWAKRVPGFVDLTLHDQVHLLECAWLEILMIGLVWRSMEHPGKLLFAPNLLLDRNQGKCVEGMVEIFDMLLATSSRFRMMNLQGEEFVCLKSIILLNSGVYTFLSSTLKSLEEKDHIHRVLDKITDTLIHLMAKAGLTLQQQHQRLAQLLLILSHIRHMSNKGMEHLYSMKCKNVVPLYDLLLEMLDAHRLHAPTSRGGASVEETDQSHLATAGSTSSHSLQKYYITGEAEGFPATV
In short: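 HEK293T, stable ERα LBD (aa 310-547) PCA homodimer; 8 h compound exposure; fluorescence intensity, laser scanning cytometer; positive fitting direction, DMSO baseline.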
With `CCC(C)Nc1c([N+](=O)[O-])cc(C(C)(C)C)cc1[N+](=O)[O-]` (configuration not stated) the outcome was “inactive”. With `O=C(NC(=O)c1c(F)cccc1F)Nc1ccc(OC(F)(F)C(F)OC(F)(F)F)c(Cl)c1` (configuration not stated) the outcome was “inactive”. In the case of `OCCOc1ccccc1`, the outcome is reported as “inactive”. In the case of `CNC(=O)Oc1ccccc1OC(C)C`, the outcome is reported as “inactive”. With `CCCN(CCC)c1c([N+](=O)[O-])cc(C(F)(F)F)cc1[N+](=O)[O-]` the outcome was “inactive”. For `CCOC1Oc2ccc(OS(C)(=O)=O)cc2C1(C)C` (configuration not stated), the outcome was “inactive”. `CC1(c2ccc(Oc3ccccc3)cc2)OC(=O)N(Nc2ccccc2)C1=O` (configuration not stated) was tested, and the outcome was “inactive”. For `Clc1ccccc1-c1nnc(-c2ccccc2Cl)nn1`, the outcome was “inactive”. For `COP(=O)(OC)OC=C(Cl)Cl`, the outcome was “inactive”. `C#CCN1C(=O)COc2cc(F)c(N3C(=O)C4=C(CCCC4)C3=O)cc21` was tested, and the outcome was “inactive”. For `CNC(=O)Oc1cccc(N=CN(C)C)c1`, the outcome was “inactive”. `CCC(C)(NC(=O)c1cc(Cl)c(C)c(Cl)c1)C(=O)CCl` (configuration not stated) was tested, and the outcome was “inactive”. For `CCN(CC)C(=O)SCc1ccc(Cl)cc1`, the outcome was “inactive”. With `CN1CSC(=S)N(C)C1` the outcome was “inactive”. In the case of `CCc1ccc(C(=O)NN(C(=O)c2cc(C)cc(C)c2)C(C)(C)C)cc1`, the outcome is reported as “inactive”. In the case of `O=S1OCC2C(CO1)C1(Cl)C(Cl)=C(Cl)C2(Cl)C1(Cl)Cl` (configuration not stated), the outcome is reported as “inactive”. `CC(C)N(C(=O)COc1nnc(C(F)(F)F)s1)c1ccc(F)cc1` was tested, and the outcome was “inactive”. In the case of `CNC(=O)/C=C(\C)OP(=O)(OC)OC`, the outcome is reported as “inactive”. For `Cc1[nH]c(=O)n(C(C)(C)C)c(=O)c1Cl`, the outcome was “inactive”.

These molecules were tested against Androgen Receptor/SRC-1 Co-activator, AR (gene 367) (UniProt P10275) (assay: OT_AR_ARSRC1_0960: Odyssey Thera (OT) 16-hour HEK293T Protein-Complementation Assay for Androgen Receptor/SRC-1 Co-activator (AID 2283353);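 further: actives raise the signal above DMSO so potency reflects increased AR and SRC-1 complex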).
Chain of Androgen Receptor/SRC-1 Co-activator, AR (gene 367) (P10275 whole entry, looked up, the tested form may be a part): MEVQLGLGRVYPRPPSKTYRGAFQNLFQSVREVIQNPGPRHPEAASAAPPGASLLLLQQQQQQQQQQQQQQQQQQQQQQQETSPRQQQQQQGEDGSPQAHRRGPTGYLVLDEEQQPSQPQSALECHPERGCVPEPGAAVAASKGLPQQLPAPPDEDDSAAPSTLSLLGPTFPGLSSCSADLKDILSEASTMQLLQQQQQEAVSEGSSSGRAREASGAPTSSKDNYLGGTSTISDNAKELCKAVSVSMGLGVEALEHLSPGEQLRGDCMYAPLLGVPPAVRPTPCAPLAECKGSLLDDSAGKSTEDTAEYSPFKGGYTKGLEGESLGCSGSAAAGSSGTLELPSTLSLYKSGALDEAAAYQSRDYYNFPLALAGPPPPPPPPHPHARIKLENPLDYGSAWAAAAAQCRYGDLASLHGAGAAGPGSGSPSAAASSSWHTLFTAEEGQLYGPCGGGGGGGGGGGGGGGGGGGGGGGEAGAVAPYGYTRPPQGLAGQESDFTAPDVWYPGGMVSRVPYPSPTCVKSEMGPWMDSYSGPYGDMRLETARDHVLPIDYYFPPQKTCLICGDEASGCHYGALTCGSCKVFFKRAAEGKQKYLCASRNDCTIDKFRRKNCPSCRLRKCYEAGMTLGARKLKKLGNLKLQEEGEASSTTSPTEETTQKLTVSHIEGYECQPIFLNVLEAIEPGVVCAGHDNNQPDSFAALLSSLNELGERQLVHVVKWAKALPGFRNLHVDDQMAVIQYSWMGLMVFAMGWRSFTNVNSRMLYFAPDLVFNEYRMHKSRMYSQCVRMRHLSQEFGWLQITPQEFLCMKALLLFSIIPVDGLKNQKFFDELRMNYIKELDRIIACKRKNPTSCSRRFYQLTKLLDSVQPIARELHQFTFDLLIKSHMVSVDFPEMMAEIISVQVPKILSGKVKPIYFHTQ
In short: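 Split-Venus PCA, AR/SRC-1 fusions, stable HEK293T; 16 h compound exposure; imaged at 488 and 635 nm; N/C ratio (488 nm channel), min 400 cells/image; positive-direction fit, DMSO baseline.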
In the case of `CCC(C)(C)C(=O)OC1=C(c2ccc(Cl)cc2Cl)C(=O)OC12CCCCC2`, the AC50 is reported as 82.4 µM (active). With `O=C(O)CCCOc1ccc(Cl)cc1Cl` the outcome was “inactive”. `CCCN(CCC)c1c([N+](=O)[O-])cc(C(F)(F)F)cc1[N+](=O)[O-]` was tested, and the outcome was “inactive”. `CCOC1Oc2ccc(OS(C)(=O)=O)cc2C1(C)C` (configuration not stated) was tested, and the outcome was “inactive”. `C#CCN1C(=O)COc2cc(F)c(N3C(=O)C4=C(CCCC4)C3=O)cc21` was tested, and the outcome was “inactive”. `O=S1OCC2C(CO1)C1(Cl)C(Cl)=C(Cl)C2(Cl)C1(Cl)Cl` (configuration not stated) was tested, and the AC50 was 34.5 µM (active). In the case of `Cc1[nH]c(=O)n(C(C)(C)C)c(=O)c1Cl`, the outcome is reported as “inactive”.

Reference: PubChem BioAssay (EPA / NIEHS)
